# Data: PubChem BioAssay (NCI)
# Compounds without any hit were thinned out: in the full panel of roughly 83,000, 20% have a hit.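 Results are percent growth after 48 hours of single-concentration exposure. 100 means growth as in untreated cells, lower positive values show inhibition; negative values down to -100 show cell death.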 Unmarked numbers belong to inactive results. Calls of active or inactive are those of the source. Rule for the calls: active = growth percent below 10; inactive = the rest.
# How the values were obtained:
# Test in all cases: NCI-60 one-dose screen, 48 h (100 = growth as untreated, 0 = no growth, -100 = all killed)
# Settings in all cases: 10 µM unless noted
# [1] = test system: RPMI-8226 leukemia
# [2] = test system: OVCAR-8 ovarian
# [3] = test system: OVCAR-5 ovarian
# [4] = test system: OVCAR-4 ovarian
# [5] = test system: SK-OV-3 ovarian
# [6] = test system: IGROV1 ovarian
# [7] = test system: OVCAR-3 ovarian
# [8] = test system: HS 578T breast
# [9] = test system: NCI/ADR-RES ovarian
# [10] = test system: T-47D breast
# [11] = test system: BT-549 breast
# [12] = test system: MDA-MB-435 melanoma
# [13] = test system: SW-620 colon
# [14] = test system: MCF7 breast
# [15] = test system: HCT-116 colon
# [16] = test system: HCC-2998 colon
# [17] = test system: KM12 colon
Compound,growth [1],growth [2],growth [3] [%],growth [4],growth [5],growth [6],growth [7],growth [8],growth [9],growth [10],growth [11],growth [12],growth [13],growth [14],growth [15],growth [16],growth [17]
Cn1cc(-c2ccc3cc(-c4ccc(CC(=O)Nc5cc(C(C)(C)C)nn5C)cc4)cnc3c2)cn1,3.3% (active),3.03% (active),43.8,3.73% (active),-5.28% (active),-1.22% (active),14.2%,-1.77% (active),-2.56% (active),-0.815% (active),-8.22% (active),5.58% (active),20.1%,13.4%,11.5%,32.9%,-33.3% (active)
CCCCCCCCCCCCCCCCCCOc1ccccc1CC(=O)OCC[N+](CC)(CC)CC,-3.45% (active),17.7%,41,19.1%,66.2%,-26.9% (active),31.4%,38.2%,95.9%,23.5%,76.3%,11%,21.6%,12.9%,19.8%,22.5%,51.3%
CCOc1c(B(O)O)cccc1-c1nc2ccc3[nH]ncc3c2c2c1CCCC2,39.5%,65%,74.7,93.3%,72%,77.6%,113%,34.5%,62.7%,75.5%,25.1%,90.1%,38.3%,59.4%,34.8%,51%,32.2%
COc1ccc2c(c1)/C(=C/c1sc(=S)n(Cc3ccco3)c1O)C=N2,18.5%,40.7%,76.8,73.7%,68.6%,47.8%,22.9%,20.4%,13.3%,45.3%,7.24% (active),-32.7% (active),28.1%,21.8%,11.9%,44.7%,23.9%
COc1ccc(OC)c(/C=C/C(=O)N/N=C/c2ccccc2)c1,54.4%,54.8%,85,78.2%,60%,38.5%,6.02% (active),66.5%,8.51% (active),39.7%,60.8%,-7.51% (active),28.7%,17.3%,14.2%,66.4%,31%
COc1cc(C(=O)N/N=C/c2cc3cc(OCc4ccccc4)ccc3nc2OC)cc(OC)c1OC,35.6%,68.4%,86.9,63.4%,91.1%,111%,99.4%,61.2%,82.2%,54.3%,73.4%,88.3%,91.6%,78.4%,85.7%,96.7%,96.2%
C[C@H]1[C@H]2[C@H]3CC[C@@H]4[C@@]5(C)CC[C@H](O)C(C)(C)[C@@H]5CC[C@@]4(C)[C@]3(C)CC[C@]23CO[C@]1(C)[C@@H](C(=O)/C=C\c1cccnc1)C3,9.55% (active),35.1%,121,49%,77.8%,80.6%,46.7%,82%,78.9%,30.2%,57.2%,34.5%,32.3%,23.7%,14.4%,69.9%,54.4%
COc1c(B(O)O)cc(F)cc1-c1nc2ccc3[nH]ncc3c2c2c1CCCC2,-9.77% (active),16.1%,15.4,25.8%,19.3%,10.6%,11.9%,-2.19% (active),16.1%,14%,-35.5% (active),16.4%,5.71% (active),4.26% (active),3.48% (active),5.31% (active),-3.54% (active)
N#Cc1ccc(NC(=O)c2sc3nc4c(cc3c2N)C(=O)CCC4)cc1,95.7%,105%,89.2,106%,106%,113%,114%,111%,106%,95.9%,108%,97.4%,98.1%,97.4%,108%,99.2%,101%
